# Sampled rows, rich in hits. Any-hit rate of the full collection: about 3.4%.
# GPR151 ag – activates the human receptor GPR151 | Q8TDV0 | PathHunter beta-arrestin GPR151 cells, luminescence | activation, % at 11.2 µM | 650,000 compounds, 1% hits | AID 1508602; in the data active = activation above about 4.9%;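 note: 0% = median of compound wells and 100% = cells with positive control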
# Target sequence (Q8TDV0 whole entry, looked up): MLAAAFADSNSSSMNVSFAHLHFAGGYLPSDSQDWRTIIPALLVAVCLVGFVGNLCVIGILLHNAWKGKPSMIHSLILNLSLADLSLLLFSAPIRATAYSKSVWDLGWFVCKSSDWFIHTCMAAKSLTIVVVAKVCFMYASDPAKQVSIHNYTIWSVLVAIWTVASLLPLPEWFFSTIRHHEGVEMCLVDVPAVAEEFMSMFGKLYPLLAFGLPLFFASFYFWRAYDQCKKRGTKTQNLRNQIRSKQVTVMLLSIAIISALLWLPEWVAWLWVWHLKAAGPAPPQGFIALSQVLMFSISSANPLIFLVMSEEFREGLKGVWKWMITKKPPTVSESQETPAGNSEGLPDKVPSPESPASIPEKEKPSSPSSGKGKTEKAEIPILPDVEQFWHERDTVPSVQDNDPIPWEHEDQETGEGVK
# TEAD-YAP inh – TEAD-YAP interaction inhibition | HEK-TIYL cells, TEAD-Gal4/YAP UAS-luciferase luminescence | inhibition, % at 9.12 µM | 640,000 compounds, 1.4% hits | AID 1259422; in the data active = inhibition above about 32%;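 note: 0% = median of test compound wells and 100% = reference inhibitor wells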
# FBW7 act – activators of human E3 ligase FBW7 | AlphaScreen FBW7–phospho-cyclin E peptide binding, activator screen | Q969H0 | AID 1259310 | normalized activity (activation), % at 26.1 µM | 650,000 compounds, 0.13% hits; in the data active = normalized activity above about 1.9%;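 note: purified mutant Fbw7 with reduced substrate affinity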
# MITF inh – human MITF inhibition, primary screen; AlphaScreen MITF homodimerization, bead proximity signal; inhibition, % at 2.6 µM; 650,000 compounds, 0.91% hits; in the data active = inhibition above about 50%;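 note: 0% = vehicle wells with protein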
# GPR151 conf act – confirmation of human GPR151 activators. 6,700 tested, under 10 active. shares compounds with GPR151 ag. activation, % at 11.2 µM. GPR151 PathHunter beta-arrestin cells, luminescence, 90 min; % of EA-reagent control over plate median;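 active = mean percent activation across replicates above the confirmation screen cutoff of 4.91%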
# GPR119 ag – activates human GPR119 in a GPR151 counter-screen; shares compounds with GPR151 ag; GPR119 PathHunter beta-arrestin cells, luminescence, 90 min; 0 = compound-well median, 100 = enzyme-acceptor control; activation, % at 11.2 µM; 6,700 compounds, 0.3% hits;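 active = mean percent activation in the counterscreen above 29.09%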;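 note: counterscreen on off-target GPR119 to flag nonselective hits from the GPR151 activator screen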
# Numbers without * were called inactive; · = no result shown.
SMILES,GPR151 ag,TEAD-YAP inh,FBW7 act,MITF inh,GPR151 conf act,GPR119 ag
CCCNC(=O)C(=O)NCCc1ccc(OC)c(OC)c1,6.2*,4,0,3,0,-7
C=CCOc1ccc(/C(O)=C2\C(=O)C(=O)N(CCN3CCOCC3)C2c2ccccc2F)c(C)c1 (centres undefined),0,-22,0,0,·,·
CCOC(=O)C1=C(CC)OC(N)=C(C#N)C1c1ccc(F)c(Br)c1 (centres undefined),0,10,0,-8,·,·
COc1cccc(OC)c1C(=O)N(Cc1nc(-c2ccc(C)cc2)no1)C(C)C,9.7*,14,0,-7,0,-15
C/C(=N\NC(=O)c1nnn(-c2nonc2N)c1-c1ccccc1)c1ccc(O)cc1,2,13,0,1,·,·
O=C(OCC(=O)N1CCCC1)c1ccc(Br)o1,2,-2,0,1,·,·
CC(O)(/C=C1/Oc2ccc([N+](=O)[O-])cc2C1N1CCOCC1)C1CC2C=CC1C2 (centres undefined),-1,-3,0,7,·,·
COc1ccccc1-c1c(C)nn2c(NCc3ccccc3)cc(C)nc12,-1,1,0,11,·,·
Cc1oc(-c2cccc(Cl)c2)nc1COC(=O)c1nnn(-c2cccc(F)c2)c1C,6.0*,-1,0,-12,-1,-12
COc1ccccc1NC(=O)CCSCCC(=O)Nc1ccccc1OC,-1,3,0,-11,·,·
O=C(c1cccc2c1NC(c1ccc([N+](=O)[O-])cc1)C1CC=CC21)N1CCCC1 (centres undefined),-1,-1,0,-1,·,·
O=C(CCCn1c(=S)[nH]c2cc3c(cc2c1=O)OCO3)NCc1cccc(Cl)c1,5.3*,5,0,6,0,9
CN(C)c1ccc(NC(=O)CC2NCCNC2=O)cc1 (centres undefined),5.0*,-5,0,7,-1,1
O=C(O)c1cccc([N+](=O)[O-])c1C(=O)Nc1cccc(Cl)c1Cl,7.6*,-2,0,-2,0,5
O=C(Nc1ccccc1O)c1ccc(N2C(=O)C3C4C=CC(C4)C3C2=O)cc1 (centres undefined),1,-126,0,-2,·,·
CCCCCn1c(SCc2ccccn2)nc2cc(C(=O)N3CCN(c4ccccc4)CC3)ccc2c1=O,5.1*,-13,0,-2,-1,-21
Cc1c(NC(=S)NC(=O)c2oc3ccccc3c2C)cccc1-c1nc2ccccc2s1,10*,-9,0,-2,1,18
Cc1c(C(=O)NC(=S)Nc2ncccc2O)cccc1[N+](=O)[O-],5.4*,0,0,-4,0,-5
O=C(Nc1c2c(nn1-c1cccc(Cl)c1)CS(=O)C2)c1c(F)cccc1Cl (centres undefined),1,4,0,3,·,·
CCOc1ccc(NC(=O)CC23CC4CC(C2)CC(n2nnc(C)n2)(C4)C3)cc1,0,-4,0,3,·,·
COc1ccc(CNC(=O)c2c(Cl)cccc2Cl)cc1,5.7*,-2,0,-3,1,10
Cc1nc(NCc2cccnc2)c2c(C)c(C)sc2n1,-1,4,0,-3,·,·
O=c1c2c(-c3ccccc3)csc2ncn1Cc1ccc([N+](=O)[O-])cc1,5.6*,4,0,20,-1,-3
Cc1ccc(-n2c(=O)[nH]cc(C(=O)Nc3cccc(C)c3C)c2=O)cc1C,-2,-1,0,0,·,·
COc1ccc(C2=NN(C(=O)CSc3nncn3C)C(c3ccc(F)cc3)C2)cc1 (centres undefined),1,5,0,-2,·,·
SMILES,GPR151 ag,TEAD-YAP inh,FBW7 act,MITF inh,GPR151 conf act,GPR119 ag
CC1CCC(C(C)C)C(OC(=O)CSc2nnnn2C)C1 (centres undefined),0,-4,0,-13,·,·
Cc1cc(C)c(NC(=O)CN2C(=O)NC3(CCCCC3C)C2=O)c(C)c1 (centres undefined),0,-7,0,2,·,·
CN(C)S(=O)(=O)c1cccc(NC(=S)Nc2ccccc2CO)c1,1,0,0,-1,·,·
COC(=O)NC1CCCCC1NC(=O)OC (centres undefined),4,0,0,4,·,·
Cn1c(=O)c([N+](=O)[O-])c(NCc2ccccc2)c2ccccc21,8.1*,-3,0,11,0,0
COc1cccc(CN(CCN(C)C)C(=O)c2nc3ccc(-c4ccnc(N)n4)cc3s2)c1,-2,-3,0,3,·,·
Cc1nn(-c2ccccc2)c(Cl)c1/C=N\O,5.1*,-5,0,-5,3,5
Cc1ccc(-n2c(=S)[nH]c3sc4c(c3c2=O)CCCC4)cc1,0,11,1,17,·,·

# From PubChem BioAssay
